Compound activity from PubChem.
ATXN2 expr inh – inhibitors of ATXN2 expression; HEK-293 ATXN2-luciferase reporter, luminescence, 24 h; Potency, µM (highest dose often 57 µM), without a hit: top-dose activity change, negative = inhibition, actives largely listed as inhibitors; hit rate 0.72% among 360,000; AID 1745845; also: potency is read from the fitted curve at half-maximal effect; % is scaled to controls: 0 for no effect and ±100 for the full control effect; nearly all actives have a fitted effect of over 55% in size
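qHTS (up to 57 uM final) was run with 24 h compound exposure of reporter cells at 37 °C. Each well was multiplexed: SteadyGlo luminescence measured ATXN2-luciferase expression after a fluorogenic Gly-Phe-AFC viability readout (25 uM final).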
SW480 rereplic – induces DNA re-replication in SW480 colon adenocarcinoma cells; hit rate 1.8% among 340,000; Potency, µM (series often up to 46.1 µM), for the others: at the top dose re-replication activation, hits mostly activators; SW480 DNA re-replication, Hoechst DNA content imaging, 48 h; AID 624297; also: potency is read from the fitted curve at half-maximal effect; % of control where 0% means no effect; nearly all actives have a fitted effect of over 55% in size
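Cells (250 per well) received 23 nL compound or DMSO by pin tool and were kept 48 hr at 37 C, 5% CO2. Nuclei were then stained with Hoechst for 40 min and scanned for DNA content.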
IL1B secr inh – blocks inflammasome-driven IL-1 beta release. activity change, % at 57.5 µM. hit rate 4.7% among 360,000. AID 743279. THP-1 LPS/ATP IL-1B secretion, AlphaLISA, 16 h; hits give low values; in the data active = activity change below about -50%; inconclusive = mostly about -30% to -49%; also: % is scaled to controls: 0 for no effect and ±100 for the full control effect
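Secreted IL-1B measured by AlphaLISA bead assay after 16 h compound exposure of THP-1 cells; compounds (final up to 57.5 uM) added 1 h before LPS (250 ng/mL) and ATP (1.25 mM) stimulation; lower signal means less secretion.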
MCF10A rerep – inducers of DNA re-replication in MCF 10A breast cells. MCF 10A DNA re-replication, Hoechst nuclear intensity, 48 h. Potency, µM (highest dose often 46.1 µM), for the others: at the highest dose activity, positive = re-replication, actives largely listed as activators. hit rate 2.9% among 350,000; also: potency is read from the fitted curve at half-maximal effect; % of control where 0% means no effect; nearly all actives have a fitted effect of over 50% in size
PINK1 modulator – changes PINK1 expression | PINK1 immunofluorescence, high-content cytometry, 24 h | Potency, µM (titrated, usually from 76.6 µM), inactives show at the top dose activation (PINK1 increase), actives largely listed as activators | hit rate 0.2% among 410,000; active = well fitted activation curve with a large enough effect; inconclusive = small, poorly fitted or top-dose-only effect; cell line not stated here; also: potency is read from the fitted curve at half-maximal effect; % of control where 0% means no effect; nearly all actives have a fitted effect of over 65% in size
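A stable cell line was treated with compounds at 5 concentrations for 24 hours, with CCCP as control. PINK1 levels and mitochondrial localization were measured by immunofluorescence with mitochondrial, cell and nuclear markers after fixation, read by laser-scanning cytometry.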
S2 tox – reduces viability in counter-screen for ATXN expression inhibitors; Potency, µM (doses to about 56.7 µM), most hits filed as cytotoxic; S2 cells (HEK-293 line with an ATXN2-luciferase reporter) viability, CellTiter-Fluor protease fluorescence, 24 h; hit rate 0.49% among 400,000; also: potency is read from the fitted curve at half-maximal effect; nearly all actives have a fitted effect of over 40% in size
Starred values were filed as active, the others as inactive; i = inactive; ? = inconclusive; · = no result shown. In the library only some 7.1% were active in any assay of this set; here they are far more common. Unless noted, calls follow the shape of the dose curve; as a rule, active = well fitted curve in the direction sought with a large enough effect; inconclusive = small, poorly fitted or top-dose-only effect, or another doubt; inactive = no such curve, though single readings can be large; an effect the other way counts as inactive or inconclusive.

SMILES	ATXN2 expr inh	SW480 rereplic	IL1B secr inh	MCF10A rerep	PINK1 modulator	S2 tox
CCOC(=O)C1CCN(C(c2ccc(OCC)cc2)c2c(O)cc(C)n(CCOC)c2=O)CC1 (configuration not stated)	·	·	·	·	0.4%	·
O=[N+]([O-])c1ccc(N=Nc2ncc[nH]2)cc1	·	?	-109.6*	?	10.4%	1.26µM*
O=C(NCc1cccs1)C1CCN(c2ccc(S(=O)(=O)N3CCOCC3)cc2Cl)CC1	-6.2%	1.3µM*	-13.1	6.51µM*	2.0%	i
Cc1ccc(NC(=O)C2CCCN(S(=O)(=O)c3c(C)n[nH]c3C)C2)c(C)c1 (configuration not stated)	-5.4%	·	·	·	-0.6%	i
Fc1ccc2nc(Nc3nc4cc5c(cc4s3)OCCO5)sc2c1	88.4%	19.7%	0.0	14.6µM*	29.8%	i
CCOC(=O)COc1ccc2ccccc2c1/C=C/[N+](=O)[O-]	?	?	-92.1*	?	-1.5%	14.1µM*
Oc1ccc(F)c2cccnc12	-6.4%	?	-70.2*	?	0.9%	i
O=[N+]([O-])c1ccc(/C=N/Nc2nc(N3CCCCCC3)nc(N3CCCCCC3)n2)o1	0.0%	?	?	?	10.3%	?
CCn1ncc(Br)c1C(=O)Nc1cccc(F)c1	-4.3%	1.0%	16.2	2.5%	0.6%	i
COCCNC(=O)c1cccc(OC2CCN(C(C)COc3ccccc3)CC2)c1 (configuration not stated)	-28.7%	-34.1%	0.0	1.84µM*	3.4%	i
CCOC(=O)C1=C(CSc2nc(CC)c(C)cc2C#N)OC(N)=C(C#N)C1c1ccccc1 (configuration not stated)	-2.7%	17.9%	9.9	?	-0.5%	i
OC1(CNCc2cn[nH]c2-c2cc3ccccc3o2)CCCCC1	-11.7%	14.2%	-90.6*	?	1.3%	i
Cc1ccc(CCNC(=O)c2ccc(CSCc3ccc(C)cc3)o2)cc1	·	·	·	·	0.9%	·
CCOC(=O)C1=C(CSc2nc3c(cc2C#N)CN(C)CC3)OC(N)=C(C#N)C1c1ccc(Cl)cc1 (configuration not stated)	-10.2%	?	-6.0	25.9µM*	2.2%	i
O=C(NCCNC(=O)c1cc(OCC(F)(F)F)ccc1OCC(F)(F)F)Nc1cccc(C(F)(F)F)c1	-22.6%	?	?	?	?	i
CCCC(=O)OCOC(=O)C1=C(C)NC(C)=C(C(=O)OC)C1c1cccc(Cl)c1Cl (configuration not stated)	6.1%	·	·	·	·	i
CCOC(=O)C1=C(C)N(c2ccc(OC)cc2)C(=O)/C1=C\c1cccs1	-5.1%	1.0%	-59.9*	?	1.7%	i
CN(Cc1cn[nH]c1-c1cc2ccccc2o1)CC1CCOCC1	2.1%	-2.0%	-13.7	-1.1%	0.3%	i
COc1ccc(Br)cc1C(=O)Nc1ccc(NC(=O)c2ccco2)cc1	-2.9%	-4.4%	-1.0	?	9.5%	i
CCCSc1nc2cc(OC)c(OC)cc2c(=N)n1CCCN1CCOCC1	?	12.5%	-51.6*	6.3%	4.3%	i
CN1CCN(c2ncc(-c3cc(Cl)cc(Cl)c3Cl)c(N)n2)CC1	5.0%	·	·	·	·	·
CN1c2ccccc2C(C)(C)C12C=Cc1cc(O)ccc1O2 (configuration not stated)	-19.6%	21.6%	-73.6*	-10.0%	·	?
CCC1CCC(N2CCN(c3ccc([N+](=O)[O-])cc3)CC2)CC1 (configuration not stated)	-10.7%	4.9%	-59.9*	-3.3%	27.5%	i
CC=Cc1cc(OC)c2c(c1)C(C)C(c1ccc(O)c(OC)c1)O2 (configuration not stated)	7.5%	15.0%	-64.7*	?	0.1%	i
